# Tested on: Vero E6 infected with SARS-CoV-2
# Assay: morphology score (similarity to uninfected cells); higher = more like uninfected cells
# Settings: 24 h
row,SMILES,morphology score
1,COc1ccccc1C1(O)CCN(CCCn2c3ccccc3c3ccccc32)CC1 (0.833333 µM),0.0278
2,Nc1nc(O)c2nc(Br)n([C@@H]3O[C@@H]4COP(=O)(O)O[C@H]4[C@H]3O)c2n1 [8-bromo-cGMP] (10 µM),0.0521
3,CCCCNc1ncc(-c2ccc(CN3CCOCC3)cn2)c(N[C@H]2CC[C@H](O)CC2)n1 (10 µM),0.102
4,O=C1C=CC[C@@H]2[C@H]3CCCN4CCC[C@@H](CN12)[C@@H]34 [sophocarpine] (10 µM),-0.0321
5,CCOc1ccc2ccccc2c1C(=O)N[C@@H]1C(=O)N2[C@@H]1SC(C)(C)[C@@H]2C(=O)O [nafcillin] (10 µM),-0.164
6,CCCCC(=O)N(Cc1ccc(-c2ccccc2-c2nnn[nH]2)cc1)[C@H](C(=O)O)C(C)C [valsartan] (10 µM),0.00713
7,O[C@H]1[C@H](O)[C@@H](O)CN2CC[C@H](O)[C@H]12 [castanospermine] (10 µM),-0.18
8,COc1ccc(C(C)=O)c(O)c1 [paeonol] (10 µM),0.0505

# From the supplement of paper PMC13380429
